# Rows were chosen to be rich in hits. Some 9.4% of all compounds tested hit in one or more screens of this group.
# SARS PLpro yeast = SARS-CoV PLP inhibition in yeast | S. cerevisiae expressing SARS-CoV PLpro, growth rescue | Potency, µM (doses to about 32.9 µM), hits mostly activators | 0.19% of 330,000 active | AID 485353; calls by dose curve; also: nearly all actives have a fitted effect of over 55% in size
# AMA1-RON2 inh = disrupts binding of P. falciparum AMA1 to RON2; AlphaScreen AMA1-biotinylated RON2 peptide binding; Potency, µM (series often up to 58.2 µM), actives largely listed as inhibitors; 0.2% of 360,000 active; AID 720542; also: nearly all actives have a fitted effect of over 45% in size
#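 AMA1 (3D7) with his tag at 25 nM final met compounds first, then biotinylated RON2 peptide at 25 nM; detection used donor plus acceptor beads, 10 µg/mL apiece, read by AlphaScreen after 30 min at room temperature.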
# Pf growth 48h = inhibits P. falciparum growth in the first generation, 48 h; 5.9% of 310,000 active; Potency, µM (doses to about 28.7 µM), usual class: inhibitors; P. falciparum luciferase growth in erythrocytes, 48 h
#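 Erythrocytes infected with P. falciparum carrying an integrated firefly luciferase reporter (2% hematocrit, 0.1% parasitemia final) were exposed to compounds in RPMI 1640 with 0.5% Albumax at 37 C, 5% CO2. Growth inhibition was scored as reduced luminescence.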
# Pf growth 96h = inhibits malaria parasite growth, 96 h. P. falciparum luciferase reporter growth, 96 h. Potency, µM (titrated, usually from 28.7 µM), actives largely listed as inhibitors. 6.9% of 320,000 active
#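 Cell-based qHTS: luciferase-tagged P. falciparum in erythrocytes (2% hematocrit, 0.05% parasitemia final) incubated with compounds for 96 hours, 37 C, 5% CO2; luciferase detection reagent then added and luminescence measured.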
# Numbers stand for hits; . = inactive; ? = inconclusive; / = no result shown; [ ] = another dose, or the depositor's remark. Unless noted, calls follow the shape of the dose curve; as a rule, active = well fitted curve in the direction sought with a large enough effect; inconclusive = small, poorly fitted or top-dose-only effect, or another doubt; inactive = no such curve, though single readings can be large; an effect the other way counts as inactive or inconclusive.
SMILES,SARS PLpro yeast,AMA1-RON2 inh,Pf growth 48h,Pf growth 96h
CCOC(=O)CCCCC(=O)c1[nH]c(=O)[nH]c1CN1CCOCC1,.,9.47µM,.,?
CCC1CCCCN1CCCNS(=O)(=O)c1ccc2c(c1)oc(=O)n2C (stereo not drawn),/,.,12µM,2.9µM
Cc1cc(N2CCOCC2)nc2ccc(NC(=O)CCC(=O)N3CCN(c4ccc(F)cc4)CC3)cc12,.,.,?,?
CCn1c(C)nc2cc(-c3nc4n(n3)Cc3ccccc3-4)ccc21,.,.,0.185µM,0.208µM
Cc1ccc(-n2ncc3c2CC(C)(C)CC3NC(=O)CCn2cncn2)cc1 (stereo not drawn),.,.,.,10.4µM
CCOC(=O)[C@@H]1[C@H]2COc3ccc(Br)cc3[C@H]2N2C(=O)N(c3cccc(F)c3)C(=O)[C@]12C,.,.,?,13µM
O=C(CSc1nc2ccccc2c(=O)n1-c1ccc(F)cc1F)Nc1ccc2c(c1)CCC2,.,.,9.28µM,?
N/C(=N\OC(=O)c1ccc(Br)o1)c1cccnc1,.,.,.,.
CC(C)c1nc(NCc2ccccc2)c(C#N)c2c1CCCC2,.,.,?,?
COc1cc(NC(=O)c2ccc(-c3cccc([N+](=O)[O-])c3)o2)ccc1NC(=O)C(C)C,.,.,10µM,.
Cc1ccccc1NC(=O)COC(=O)c1ccc(C)c(S(=O)(=O)N2CCCCC2)c1,/,.,/,/
CC(C)NC(=O)c1cc(C(=O)c2cc(Cl)ccc2O)coc1=N,.,.,.,?
N#Cc1cc(C(=O)c2cc(Br)ccc2O)cn(Cc2ccccc2)c1=O,.,.,?,?
CCOC(=O)[C@@H]1[C@H]2COc3ccc(Br)cc3[C@@H]2N2C(=O)N(c3ccc(F)cc3)C(=O)[C@]12C,.,.,?,?
Cc1ccc(-c2nc3n(n2)Cc2ccccc2-3)cc1,.,.,.,.
Cc1cccc(N2CCN(C(=S)Nc3ccc4nc(N5CCN(C)CC5)cc(C)c4c3)CC2)c1C,.,.,11.7µM,?
CC(=O)N1CCc2cc3nc(C)cc(C)c3cc21,.,.,.,.
O=C(CSc1nc2ccc(F)cc2c(=O)n1-c1ccccc1)Nc1ccc2c(c1)CCC2,/,.,/,/
Cc1cc(N2CCN(C)CC2)nc2ccc(NC(=S)N3CCCCCC3)cc12,.,.,?,.
COc1ccc(N2CCN(C(=O)c3cn(Cc4ccccc4)nc3-c3cccnc3)CC2)cc1,.,.,?,10.4µM
Cc1ccc(NC(=O)c2ccc([N+](=O)[O-])o2)cc1S(=O)(=O)N1CCOCC1,.,.,9.3µM,9.3µM
CCSc1ccc([C@@H]2[C@@H]3C(=O)N(C)C(=O)[C@@H]3[C@]3(C(=O)OC)CCCCN23)cc1,.,.,8.3µM,?
COc1ccc2c(c1)OC[C@H]1[C@H]2N2C(=O)c3cc(Cl)ccc3NC(=O)[C@@]2(C)[C@H]1c1ccccc1,.,.,9.28µM,3.29µM
Cc1nonc1NC(=O)c1ccc(Cl)c(S(=O)(=O)N2CCCCC2)c1,.,.,.,2.62µM
O=C(Nc1ccc2oc(=O)ccc2c1)c1ccc(-c2cccc(Cl)c2)o1,.,.,10µM,?
SMILES,SARS PLpro yeast,AMA1-RON2 inh,Pf growth 48h,Pf growth 96h
CCOC(=O)CCc1c(C)c2ccc(OCC(=O)N3CCOCC3)c(C)c2oc1=O,.,.,?,?
Clc1cnc(Oc2ccc(Oc3ncc(Cl)cc3Cl)cc2)c(Cl)c1,.,.,/,.
O=C(c1cc(C(=O)NCc2ccccc2)c(=O)n(Cc2ccccc2)c1)c1cc(Br)ccc1O,.,.,1.5µM,0.41µM
CCOC(=O)c1cc2c(C)n(-c3ccc(N(C)C)cc3)c(C)c2cc(C(=O)OCC)c1=O,.,.,?,3.29µM
CCOC(=O)c1c(CN(CC)CC)n(C)c2cc(Br)c(O)cc12,.,.,?,?
NCCCC[C@H]1CN=C(N)N1CCCCC1CCCCC1,/,.,/,/
CN(C)S(=O)(=O)c1cccc(NC(=O)COc2ccccc2C(=O)Nc2ccccc2)c1,/,.,/,/
CCOCCCNC(=O)CCCn1nc(C)n2c(cc3sccc32)c1=O,.,.,/,.
COc1ccc(N2CCN(c3ccc(NC(=O)/C=C\C(=O)O)cc3)CC2)cc1,.,.,3.29µM,?
CC1CCCCN1Cc1nc2c(c(=O)n(C)c(=O)n2C)n1CCCc1ccccc1 (stereo not drawn),/,.,/,/

# Bioassay records from PubChem BioAssay.
